Where “and” joins values, the source holds several entries; their conditions need not be identical. Equal entries are not always repeated. Inconclusive results are not listed. More than one record can exist for a structure, and the calls need not agree. Calls of active or inactive are those of the source. Unless noted, the call rests on the fitted dose curve.
Legend:
[1] = Nuclear factor erythroid 2-related factor 2/antioxidant responsive element (Nrf2/ARE) small molecule agonists: qHTS cell viability counter screen in human keratinocytes (AID 1919968; active means well fitted cell-killing curve with a large enough effect in the repeat runs; further: nearly all actives have a fitted effect of over 55% in size; further: potency means the concentration at half of the fitted maximal effect)
In short: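 CellTiter-Fluor fluorescence, read 1 h after reagent, gave viability in the same wells as the ARE-luciferase assay. KeratinoSens cells (1,500/well) had 23 h compound exposure at 37 C/5% CO2 following 5 h plating.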

[2] = Nuclear factor erythroid 2-related factor 2/antioxidant responsive element (Nrf2/ARE) small molecule agonists: luciferase reporter gene qHTS assay in human keratinocytes (AID 1919969); further: nearly all actives have a fitted effect of over 35% in size; further: potency means the concentration at half of the fitted maximal effect
[3] = target: Gonadotropin-releasing hormone receptor (Homo sapiens) (UniProt P30968); assay: Human gonadotropin-releasing hormone receptor (GnRHR) small molecule agonists, calcium flux assay in GnRHR-HEK293 cells (AID 1920063); further: nearly all actives have a fitted effect of over 35% in size
Chain of Gonadotropin-releasing hormone receptor (Homo sapiens) (P30968 whole entry, looked up): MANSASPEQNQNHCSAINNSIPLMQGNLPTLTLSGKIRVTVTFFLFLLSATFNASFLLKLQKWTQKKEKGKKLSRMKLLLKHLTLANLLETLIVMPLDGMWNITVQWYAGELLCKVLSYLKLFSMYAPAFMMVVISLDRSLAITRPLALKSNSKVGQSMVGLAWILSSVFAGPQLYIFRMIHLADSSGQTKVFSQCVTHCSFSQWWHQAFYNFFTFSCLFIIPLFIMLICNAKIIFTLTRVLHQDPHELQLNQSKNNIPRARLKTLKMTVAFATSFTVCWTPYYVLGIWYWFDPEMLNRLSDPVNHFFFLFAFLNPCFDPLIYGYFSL
In short: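 Agonist mode: compounds at 15 concentrations, in triplicate, went onto calcium dye-loaded GnRHR-HEK293 cells. Intracellular calcium was then followed as 480/540 nm fluorescence at 1 s intervals over 3 min.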

[4] = G protein-coupled receptor (GPCR) small molecule agonists, calcium flux assay: HEK293 wild type cell line counter screen (AID 1920065)
In short: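 Calcium flux counter screen: compound added in agonist mode at 15 concentrations in triplicate to dye-loaded parental HEK293 cells. Fluorescence (480/540) read kinetically for 3 min; ATP served as positive control.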

[5] = p53 small molecule agonists, cell-based qHTS assay with rat liver microsomes (AID 1963578)
In short: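 Fluorescence from a beta-lactamase reporter under a p53 response element was measured after cells had been incubated 16 h at 37 C with test compound and rat liver microsomes plus NADPH (0.5 mg/mL final each).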

[6] = p53 small molecule agonists, cell-based qHTS assay with human liver microsomes: qHTS cell viability counter screen (AID 1963579); further: nearly all actives have a fitted effect of over 45% in size; further: potency means the concentration at half of the fitted maximal effect
In short: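 Seed p53RE-bla cells at 4,000 per well; incubate 5 h at 37 C; add compound, human liver microsomes and NADPH; incubate 16 h at 37 C; add CellTiter-Glo; after 30 min at room temperature, read luminescence.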

[7] = p53 small molecule agonists, cell-based qHTS assay with rat liver microsomes: qHTS cell viability counter screen (AID 1963580); further: nearly all actives have a fitted effect of over 45% in size; further: potency means the concentration at half of the fitted maximal effect
In short: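 Rat liver microsome (0.5 mg/mL final) and NADPH (0.5 mg/mL final) co-incubation with compounds for 16 h at 37 C on HCT-116 p53RE-bla cells; cytotoxicity taken from intracellular ATP luminescence.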

[8] = p53 small molecule agonists, cell-based qHTS assay: qHTS cell viability counter screen (AID 1963581); further: nearly all actives have a fitted effect of over 45% in size; further: potency means the concentration at half of the fitted maximal effect
In short: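 Counter screen read by CellTiter-Glo luminescence (ATP content, 30 min at room temperature), run in the same wells as the beta-lactamase reporter read. HCT-116 p53RE-bla cells saw compounds for 16 h at 37 C.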

[9] = p53 small molecule agonists, cell-based qHTS assay (AID 1963582; active means well fitted activation curve with a large enough effect in the signal ratio in the repeat runs, not every such curve was filed as active; the % refers to the signal ratio)
In short: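 Read-out is beta-lactamase FRET fluorescence after 2 h at room temperature with LiveBLAzer B/G substrate. p53 response element-bla cells were treated 16 h at 37 C with compounds in DMSO, added 5 h after seeding.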

[10] = target: 5-hydroxytryptamine receptor 2A (Homo sapiens) (UniProt P28223); assay: 5-hydroxytryptamine receptor 2A (HTR2A) small molecule antagonists, cell-based qHTS assay (AID 1963586); further: nearly all actives have a fitted effect of over 45% in size; further: potency means the concentration at half of the fitted maximal effect
Chain of 5-hydroxytryptamine receptor 2A (Homo sapiens) (P28223 whole entry, looked up): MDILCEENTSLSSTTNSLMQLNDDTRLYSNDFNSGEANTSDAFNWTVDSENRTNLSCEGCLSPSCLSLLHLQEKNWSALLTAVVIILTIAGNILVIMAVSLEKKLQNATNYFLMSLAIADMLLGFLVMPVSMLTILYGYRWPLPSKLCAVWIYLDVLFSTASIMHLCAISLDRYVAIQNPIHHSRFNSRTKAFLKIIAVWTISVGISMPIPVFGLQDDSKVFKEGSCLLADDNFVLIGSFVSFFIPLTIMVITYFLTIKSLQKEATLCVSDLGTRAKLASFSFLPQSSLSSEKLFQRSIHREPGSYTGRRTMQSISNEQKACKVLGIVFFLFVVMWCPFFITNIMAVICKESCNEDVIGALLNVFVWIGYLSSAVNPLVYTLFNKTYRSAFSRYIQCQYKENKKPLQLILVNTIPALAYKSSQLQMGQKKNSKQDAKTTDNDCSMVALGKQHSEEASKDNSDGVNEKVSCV
In short: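 CHO cells stably expressing human HTR2A were plated for 18 h at 37 C, then loaded with calcium dye for 1 h. Compounds were preincubated 5 min at room temperature before DOI (4 nM solution) was added. Kinetic fluorescence was read for 3 min.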

[11] = target: 5-hydroxytryptamine receptor 2A (Homo sapiens) (UniProt P28223); assay: 5-hydroxytryptamine receptor 2A (HTR2A) small molecule agonists, cell-based qHTS assay (AID 1963587); further: nearly all actives have a fitted effect of over 30% in size; further: potency means the concentration at half of the fitted maximal effect
In short: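 Kinetic calcium-flux fluorescence (2 min, 1 sec intervals) after compound addition in agonist mode. HTR2A-CHO cells were cultured 18 h, then dye-loaded 1 h at 37 C.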

[12] = target: Muscarinic acetylcholine receptor M1 (Homo sapiens) (UniProt P11229); assay: Cholinergic receptor muscarinic 1 (CHRM1) small molecule antagonists, cell-based qHTS assay (AID 1963588); further: nearly all actives have a fitted effect of over 40% in size
Chain of Muscarinic acetylcholine receptor M1 (Homo sapiens) (P11229 whole entry, looked up): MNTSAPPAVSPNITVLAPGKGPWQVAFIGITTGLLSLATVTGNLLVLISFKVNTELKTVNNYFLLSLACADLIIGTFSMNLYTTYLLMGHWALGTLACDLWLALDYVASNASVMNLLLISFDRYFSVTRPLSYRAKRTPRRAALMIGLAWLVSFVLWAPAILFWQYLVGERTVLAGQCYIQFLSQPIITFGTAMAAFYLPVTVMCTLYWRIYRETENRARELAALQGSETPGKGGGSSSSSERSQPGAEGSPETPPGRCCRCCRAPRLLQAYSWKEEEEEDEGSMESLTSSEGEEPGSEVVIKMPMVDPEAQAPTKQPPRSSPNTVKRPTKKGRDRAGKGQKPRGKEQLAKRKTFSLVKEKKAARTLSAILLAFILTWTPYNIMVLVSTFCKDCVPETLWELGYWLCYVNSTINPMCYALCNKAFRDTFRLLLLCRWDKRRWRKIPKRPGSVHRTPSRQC
In short: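 Compounds were tested at 15 concentrations in three independent runs. Dye-loaded CHRM1-CHO cells were exposed 5 min at room temperature before stimulation by acetylcholine added at 50nM. Intracellular calcium was read kinetically on FDSS for 3 min.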

[13] = target: Muscarinic acetylcholine receptor M1 (Homo sapiens) (UniProt P11229); assay: Cholinergic receptor muscarinic 1 (CHRM1) small molecule agonists, cell-based qHTS assay (AID 1963589); further: nearly all actives have a fitted effect of over 35% in size
In short: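 Agonist-mode calcium-flux screen: compounds at 15 concentrations, three independent runs, were pin-transferred onto dye-loaded human CHRM1-CHO cells. Fluorescence was then recorded kinetically every second over minutes.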

[14] = cAMP Responsive Elements (CRE) small molecule agonists, cell-based qHTS assay (AID 1963590)
In short: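 Agonist mode: compound added to CRE-bla HEK 293T cells (2,000/well, 18 h after plating) for 3 h at 37 C/5% CO2. Reporter activity detected via FRET beta-lactamase substrate, 2 h room-temperature loading.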

[15] = cAMP Responsive Elements (CRE) small molecule antagonists, cell-based qHTS assay (AID 1963591; active means well fitted inhibition curve with a large enough effect in the signal ratio in the repeat runs, not every such curve was filed as active; the % refers to the signal ratio)
In short: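 Antagonist mode: compounds are added alongside the adenylyl cyclase activator NKH477 (0.25 uM final) to CRE-bla HEK293T cells for 3 h. LiveBLAzer FRET substrate, 2 h at room temperature, reports bla expression.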

[16] = target: Beta-2 adrenergic receptor (Homo sapiens) (UniProt P07550); assay: Adrenergic beta2 receptor (ADRB2) small molecule antagonists, cell-based qHTS assay (AID 1963592); further: series mostly up to about 92 µM; nearly all actives have a fitted effect of over 50% in size
Chain of Beta-2 adrenergic receptor (Homo sapiens) (P07550 whole entry, looked up): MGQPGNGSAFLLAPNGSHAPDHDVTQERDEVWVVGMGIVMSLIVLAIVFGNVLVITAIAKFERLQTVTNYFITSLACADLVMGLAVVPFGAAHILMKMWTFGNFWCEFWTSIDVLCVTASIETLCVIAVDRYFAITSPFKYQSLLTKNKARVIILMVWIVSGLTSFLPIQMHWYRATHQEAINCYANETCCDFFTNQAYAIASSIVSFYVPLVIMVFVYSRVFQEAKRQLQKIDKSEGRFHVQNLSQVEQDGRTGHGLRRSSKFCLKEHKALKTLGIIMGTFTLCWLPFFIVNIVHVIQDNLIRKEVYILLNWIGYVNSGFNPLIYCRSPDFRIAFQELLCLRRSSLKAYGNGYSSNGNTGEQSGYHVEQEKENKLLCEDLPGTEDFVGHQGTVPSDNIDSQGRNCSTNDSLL
In short: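 Assay format: CHO-ADRB2 cells, 18-20hr seeding at 37C/5% CO2, then compound plus 1nM isoproterenol agonist mix for 0.5hr RT. Homogeneous time-resolved fluorescence cAMP detection after 1hr, expressed as 665/615 nm ratio.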

[17] = target: Beta-2 adrenergic receptor (Homo sapiens) (UniProt P07550); assay: Adrenergic beta2 receptor (ADRB2) small molecule agonists, cell-based qHTS assay (AID 1963593);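 further: CHO cells stably overexpressing human ADRB2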
In short: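 CHO cells stably over-expressing ADRB2 were plated overnight at 37C, then dosed with compounds plus a stimulation mix containing 100uM IBMX and 25uM Ro-20-1724 for 0.5hr at room temperature. cAMP was measured by HTRF competition, 1hr.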

[18] = target: D(2) dopamine receptor (Homo sapiens) (UniProt P14416); assay: Dopamine D2 receptor (DRD2) small molecule agonists, cell-based qHTS assay (AID 1963594); further: nearly all actives have a fitted effect of over 35% in size; further: potency means the concentration at half of the fitted maximal effect
Chain of D(2) dopamine receptor (Homo sapiens) (P14416 whole entry, looked up): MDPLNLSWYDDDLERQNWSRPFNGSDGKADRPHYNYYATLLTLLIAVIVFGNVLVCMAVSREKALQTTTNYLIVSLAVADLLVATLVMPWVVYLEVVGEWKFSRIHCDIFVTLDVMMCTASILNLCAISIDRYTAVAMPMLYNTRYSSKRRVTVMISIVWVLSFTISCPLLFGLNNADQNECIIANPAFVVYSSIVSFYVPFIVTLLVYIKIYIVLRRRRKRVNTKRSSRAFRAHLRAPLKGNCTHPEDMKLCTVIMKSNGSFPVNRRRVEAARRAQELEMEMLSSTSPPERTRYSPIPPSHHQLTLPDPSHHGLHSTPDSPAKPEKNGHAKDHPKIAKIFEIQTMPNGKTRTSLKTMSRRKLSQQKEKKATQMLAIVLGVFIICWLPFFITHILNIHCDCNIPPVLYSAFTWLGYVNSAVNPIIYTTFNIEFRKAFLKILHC
In short: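 cAMP accumulation in DRD2-HEK293 cells measured by HTRF after 1 h detection; compounds added 10 min before NKH477 (200nM […]) forskolin-analogue stimulation, 30 min at room temperature, with Ro20-1724 present at 0.1 mM final.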

[19] = target: D(2) dopamine receptor (Homo sapiens) (UniProt P14416); assay: Dopamine D2 receptor (DRD2) small molecule antagonists, cell-based qHTS assay (AID 1963595; active means well fitted inhibition curve with a large enough effect in the signal ratio in the repeat runs, with a control signal flat; the % refers to the signal ratio)
In short: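 Antagonist mode in DRD2-HEK293 cells: after compound addition with 0.1 mM Ro20-1724, cells received quinpirole (12 nM) and NKH477 (200 nM) for 30 min at room temperature; HTRF cAMP read after 1 h detection.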

[20] = p53 small molecule agonists, cell-based qHTS assay with human liver microsomes (AID 1963577)
In short: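 Cells carrying a p53-responsive bla reporter were rested 5 h (37 C, 5% CO2) before compound transfer. Human liver microsomes plus NADPH, 0.5 mg/mL final apiece, supplied metabolism during the 16 h 37 C exposure.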

Measured: Potency

[K+]
not listed: [20]
inactive: all other assays above

C=C(c1ccc(C(=O)O)cc1)c1cc2c(cc1C)C(C)(C)CCC2(C)C
active: [1] 27.3 µM and 23.7 µM
20.4 µM (active) and inactive: [6]
inactive and 12.6 µM (active): [8]
not listed: [5] | [9] | [11] | [12] | [14] | [20]
inactive: all other assays above

CCOC(=O)C(C)Oc1ccc(Oc2cnc3cc(Cl)ccc3n2)cc1 (stereo not given)
not listed: [5] | [9] | [12] | [14] | [15] | [17] | [20]
inactive: all other assays above

c1cc(C(c2ccc(OCC3CO3)cc2)C(c2ccc(OCC3CO3)cc2)c2ccc(OCC3CO3)cc2)ccc1OCC1CO1 (stereo not given)
active: [2] 22.5 µM and 21.7 µM
not listed: [5] | [9] | [14] | [15] | [20]
inactive: all other assays above

CCOC(=O)CC(C(C)=O)C(C)=O
not listed: [7] | [17] | [18] | [20]
inactive: all other assays above

O=C(O)c1cc(=O)c2ccccc2o1
not listed: [6] | [19] | [20]
inactive: all other assays above

CCCCCCCCCCCCCC
not listed: [9] | [20]
inactive: all other assays above

Cc1ccc(C)cc1
not listed: [6] | [20]
inactive: all other assays above

CC(C)CCCCCCc1ccc(O)cc1
active: [1] 6.22 µM | [6] 41.5 µM | [7] 18.5 µM | [8] 45.8 µM | [10] 34 µM | [11] 44.4 µM and 49 µM
2.48 µM (active) and inactive: [2]
inactive: [3] | [4] | [5] | [12] | [13] | [16] | [18]

COc1ccccc1C=O
not listed: [20]
inactive: all other assays above

Nc1nc(=O)n([C@@H]2O[C@H](CO)[C@@H](O)[C@@H]2F)cc1I
not listed: [20]
inactive: all other assays above

CCCC(O)C(O)CO (stereo not given)
not listed: [6]
inactive: all other assays above

O=C1NC(=O)[C@@]2(CCOc3ccc(F)cc32)N1
active: [10] 0.818 µM | [11] 3.01 µM | [18] 0.11 µM
not listed: [7] | [17]
inactive: all other assays above

CCO[Si](OCC)(OCC)c1ccccc1
not listed: [8] | [16] | [19] | [20]
inactive: all other assays above

IC(I)I
not listed: [5] | [12] | [17] | [19]
inactive: all other assays above

COC(=O)Nc1ccc(Cl)c(Cl)c1
not listed: [6]
inactive: all other assays above

O=C(O)c1cc(O)c(O)c(O)c1
not listed: [8] | [17] | [18]
inactive: all other assays above

O=C(/C=C/c1ccccc1)OCc1ccccc1
not listed: [7] | [17]
inactive: all other assays above

CC(=O)/C=C/C1C(C)=CCC(C)C1(C)C (stereo not given)
not listed: [8] | [10]
inactive: all other assays above

CCN(CC)CCN
not listed: [7]
inactive: all other assays above

CC(C)c1ccc(S(=O)(=O)O)cc1
not listed: [5] | [9] | [20]
inactive: all other assays above

C=CC(C)(O)CC/C=C(/C)CCC=C(C)C (stereo not given)
not listed: [7] | [11] | [17] | [19]
inactive: all other assays above

CC(C)(c1cc(Br)c(O)c(Br)c1)c1cc(Br)c(O)c(Br)c1
active: [1] 43.1 µM and 38.5 µM | [6] 16.2 µM and 36.3 µM | [8] 36.2 µM and 40.7 µM | [11] 48.8 µM
not listed: [7] | [9] | [10] | [17] | [19]
inactive: all other assays above

C=COCCOCCOCCOC=C
not listed: [7] | [10]
inactive: all other assays above

C[C@H]1C[C@H](O)c2ccsc2S1(=O)=O
not listed: [5] | [9] | [11]
inactive: all other assays above

c1cnc2cc3c(cc2n1)C1CNCC3C1
not listed: [8] | [15] | [17]
inactive: all other assays above

CC(=O)CC(=O)Nc1ccc2[nH]c(=O)[nH]c2c1
not listed: [5] | [8]
inactive: all other assays above

CCC(C)CO (stereo not given)
not listed: [6] | [7] | [16]
inactive: all other assays above

COc1ccc(N=[N+]([O-])c2ccc(OC)cc2)cc1
not listed: [6] | [17]
inactive: all other assays above

Reference: PubChem BioAssay (Tox21)
